A selection: hits, their analogues and other compounds. The true share with any hit is near 4%.
RAD52 anneal inh = inhibitors of human RAD52 DNA annealing. P43351. recombinant RAD52 DNA annealing, FRET fluorescence. inhibition, % at 18.7 µM. actives 0.46% (n = 360,000). AID 651710;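 active means every replicate showing at least 50% inhibition; inconclusive means mean inhibition at least 50% but not in every replicate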
Target sequence (P43351 whole entry, looked up): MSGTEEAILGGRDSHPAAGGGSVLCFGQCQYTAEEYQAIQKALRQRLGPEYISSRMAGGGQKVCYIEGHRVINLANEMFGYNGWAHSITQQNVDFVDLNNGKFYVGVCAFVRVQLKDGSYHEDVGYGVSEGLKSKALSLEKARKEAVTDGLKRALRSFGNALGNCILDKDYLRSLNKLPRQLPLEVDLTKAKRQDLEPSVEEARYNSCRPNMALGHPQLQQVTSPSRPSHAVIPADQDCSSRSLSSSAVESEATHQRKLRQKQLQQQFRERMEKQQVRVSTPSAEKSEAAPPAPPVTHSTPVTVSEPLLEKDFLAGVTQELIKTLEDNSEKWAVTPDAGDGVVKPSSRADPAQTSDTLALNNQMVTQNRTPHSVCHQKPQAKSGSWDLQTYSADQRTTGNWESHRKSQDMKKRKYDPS
AF4-AF9 inh = inhibitors of human MLL-AF4/AF9 interaction | P42568 | inhibition, % at 10 µM | AID 651704 | AlphaScreen, biotin-AF4 peptide binding to FLAG-AF9 | actives 0.47% (n = 350,000);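 active means every replicate reaching a set inhibition limit, whatever the replicate mean, cut at about 25% in these data; inconclusive means mean inhibition reaches that limit but some replicates miss it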;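 further: 0% = plate neutral control median and 100% = total signal loss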
ERAP1 inh = ERAP1 (human) enzyme inhibition; inhibition, % at 10.7 µM; Q9NZ08; recombinant ERAP1, Leu-AMC fluorescence, 60 min; actives 0.15% (n = 340,000);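 active means mean replicate inhibition of at least 30%, or all replicates individually reaching that 30% level; inactive means mean below 30% and not every replicate reaching it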;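 further: 0% = neutral control wells and 100% = L-leucinethiol positive control wells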
FGF22 binding = FGF22 (human) thermal shift binding. Q9HCT0. recombinant FGF22 thermal shift, SYPRO orange fluorescence; percent of sucrose octasulfate shift, DMSO zero. activity (Tm shift, normalised), % at 9.99 µM. actives 1.5% (n = 340,000). AID 651658;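 active means mean Tm shift, scaled 0 neutral to 100 positive control, at about 1.3% or above, every replicate too, limit read from the data; inconclusive means no clear call, values can overlap the other calls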
DENV2 CPE = protects cells from dengue virus 2 cytopathic effect. DENV2-infected cells, cytopathic effect rescue, plate reader. CPE inhibition, % at 9.99 µM. actives 1.7% (n = 350,000). AID 651640; in the data active means CPE inhibition above about 20%, passing the limit was not always enough; inconclusive means no clear call, values can overlap the other calls; tested in BHK-21 cells;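 further: 0% = median of neutral control wells and 100% = median of positive control wells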
* marks the source's active call; other numbers are inactive results; ! = not confirmed by another sample.

`COc1ccc(S(=O)(=O)N(C)C[C@@H]2OCCCC[C@@H](C)Oc3ccc(N(C)C)cc3C(=O)N([C@H](C)CO)C[C@H]2C)cc1` gave RAD52 anneal inh 10, AF4-AF9 inh 15, ERAP1 inh 1, FGF22 binding -1 and DENV2 CPE -2.
`CCn1c(SCC(=O)NCc2ccccc2)nnc1C(CO)NC(=O)c1ccccc1` (stereo not drawn) gave RAD52 anneal inh -12, AF4-AF9 inh 0, ERAP1 inh 32*, FGF22 binding 0 and DENV2 CPE 5.
Cc1ccc(S(=O)(=O)N(C)CC(=O)Oc2ccc(-c3nnco3)cc2)cc1 was read as RAD52 anneal inh 2, AF4-AF9 inh -9, ERAP1 inh -1, FGF22 binding 0 and DENV2 CPE 126*.
Screening O=C(C[C@H]1C=C[C@@H](NC(=O)c2ccncc2)[C@H](CO)O1)NCc1ccncn1 returned RAD52 anneal inh 2, AF4-AF9 inh -2, ERAP1 inh 1 and DENV2 CPE 5.
For CCCC#Cc1ccc2c(c1)O[C@@H](CN(C)C(=O)CC1CC1)[C@H](C)CN([C@H](C)CO)S2(=O)=O the results were RAD52 anneal inh 10, AF4-AF9 inh 3, ERAP1 inh -2, FGF22 binding 0 and DENV2 CPE -2.
Screening Cc1ccccc1-c1ccc(C2[C@@H]3CN(S(=O)(=O)c4ccccc4C)C[C@H]2N3)cc1 (stereo partly drawn) returned RAD52 anneal inh 72*!, AF4-AF9 inh -5, ERAP1 inh 0 and DENV2 CPE 2.
C[C@H](CO)N1C[C@H](C)[C@@H](CN(C)S(C)(=O)=O)Oc2ccc(NC(=O)Nc3ccc(C(F)(F)F)cc3)cc2CC1=O was read as RAD52 anneal inh -12, AF4-AF9 inh 0, ERAP1 inh -2, FGF22 binding 0 and DENV2 CPE -3.
C=CCc1cccc(CNc2c(C)cc(C)cc2C)c1O was read as RAD52 anneal inh -2, AF4-AF9 inh -1, ERAP1 inh 3, FGF22 binding 44* and DENV2 CPE inconclusive.
COc1ccccc1N1CCN(C(=O)CCN2C(=O)c3cccc4cccc(c34)C2=O)CC1 was read as RAD52 anneal inh -12, AF4-AF9 inh -14, ERAP1 inh 0, FGF22 binding 45* and DENV2 CPE -1.
Screening OCC#CCSc1nnc(-c2cccc3ccccc23)o1 returned RAD52 anneal inh -12, AF4-AF9 inh 0, ERAP1 inh 3, FGF22 binding 0 and DENV2 CPE 93*.
`CN(c1cccnc1)c1ccc(NC(=O)Cc2c[nH]c3ccccc23)cc1-c1ccc(F)c(F)c1` gave RAD52 anneal inh -26, ERAP1 inh 1, FGF22 binding 0 and DENV2 CPE 1.

Assay outcomes from PubChem.
